Molecules are shown by their SMILES.

Sequence of Alpha-bungarotoxin (Bungarus multicinctus) (P60615 whole entry, looked up): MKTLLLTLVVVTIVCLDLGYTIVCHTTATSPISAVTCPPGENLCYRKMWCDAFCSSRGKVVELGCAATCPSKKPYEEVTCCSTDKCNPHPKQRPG

This test has as its target Alpha-bungarotoxin (Bungarus multicinctus) (UniProt P60615). As to the kind of experiment: alpha-bungarotoxin binders on microarray, profiling panel, artefact control for SMM control protein annotation, biochemical, small-molecule microarray, Alexa647 label, 635/667 nm fluorescence (AID 1117). The note with it: alpha-BTX-A647 binding fluorescence, higher = more signal.
On to `C=CC[C@@H](OC(=O)Nc1ccc(SC)cc1)c1ccc(O)c(F)c1`, for which the composite z-score stood at 0.26.

Regarding `COc1cc2c(cc1O)C(C1CC1)N(C)CC2` (configuration not stated), the composite z-score is -1.72.

Regarding `O=C1CS(=O)(=O)C(c2cccc([N+](=O)[O-])c2)N1c1ccccc1` (configuration not stated), the composite z-score was determined as 1.98.

With `COC(=O)[C@@H]1N=C(c2ccc(OCCCO)cc2)O[C@@H]1c1ccccc1`, the composite z-score was -0.213.

On to `O=C1NC(=O)C2C1C=CC(C(O)c1ccco1)N2Nc1ccc(Cl)cc1Cl` (configuration not stated), for which the composite z-score was 0.396.

As to `COc1ccc([Si](C)(C)[C@@H]2[C@@H](CCO)O[C@]3(C(=O)N(Cc4cccc(NC(=O)[C@H](C)O)c4)c4ccccc43)[C@H]2C)cc1`, the composite z-score came to 0.756.

`CCCN1C(=O)[C@]2(Cc3ccccc31)N=C(c1ccc(OCCCO)cc1)O[C@@H]2c1ccccc1`: the composite z-score was 1.28.

Regarding `CN(C)C(=O)[C@@]1(Cc2ccccc2)N=C(c2ccc(OCCCO)cc2)O[C@H]1c1ccccc1`, the composite z-score is 0.907.

On to `COCCOC(=O)N1C(=O)[C@@]2(c3cc(C#CC4(O)CCCCCC4)ccc31)[C@H](c1ccc(O)cc1)N1[C@H](c3ccccc3)[C@H](c3ccccc3)OC(=O)[C@H]1[C@@H]2C(=O)N1CCN(c2ncccn2)CC1`, for which the composite z-score came to 0.383.

`COc1ccc(CCNC(=O)[C@@]2(Cc3ccccc3I)c3ccccc3C(=O)N(C3CCCCC3)[C@H]2c2ccc(CO)cc2)cc1`: the composite z-score was found to be 0.678.

Consider `CCOC(=O)C=Cc1cccc(C)c1O`, for which the composite z-score was determined as 0.11.

In turn, `C=CCC(OC(C)=O)[C@@H]1[C@@H](N(Cc2ccc(-c3cccc(C(F)(F)F)c3)o2)C(=O)Cc2ccc(OC)cc2)c2cc(OCCCO)ccc2N1C(=O)c1ccc(-c2ccccc2)cc1` (some centres not stated) came in with a composite z-score of 1.13.

(Values after PubChem BioAssay.)
